MEKK2mut PB1 HTS – signal of MEK5 binding to mutant human MEKK2 PB1 domain; bead flow cytometry, Alexa488-MEK5 binding to MEKK2 mutant; actives 0.35% (n = 290,000); AID 1530; percent response, % at 10 µM; in the data active means percent response above about 24%, passing the limit was not always enough
MEKK2 WT-MEK5 – raises or lowers MEK5 binding to wildtype human MEKK2 PB1 domain. bead flow cytometry, Alexa488-MEK5 binding to MEKK2 WT; actives lie on both sides. binding response (% of control), % at 10 µM. actives 1.1% (n = 290,000). AID 1531; in the data active means binding response below about 67% or above about 130%
dFosB activator – activators of mouse delta FosB homodimer. P13346. purified delta FosB, TAMRA-CDK5 oligo fluorescence polarization; percent of positive-control signal above neutral wells. activation, % at 25 µM. actives 0.99% (n = 340,000). AID 493131;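 active means mean activation above about 17%, with every replicate also reaching it, limit read from the data, passing the limit was not always enough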
MEKK3 PB1 HTS – MEKK3-MEK5 PB1 interaction, increase or decrease. binding response (% of control), % at 10 µM. Q99759. actives 1.4% (n = 290,000). bead-based flow cytometry, Alexa488-MEK5 binding to MEKK3; actives lie on both sides; 0 = blocked by unlabeled MEK5, 100 = vehicle;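 active means binding response more than 3 SD above or below the average of its plate-row segment, actives on both sides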;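 further: Alexa488 bead fluorescence after subtracting the streptavidin-only scavenger bead signal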
Target sequence (Q99759 whole entry, looked up): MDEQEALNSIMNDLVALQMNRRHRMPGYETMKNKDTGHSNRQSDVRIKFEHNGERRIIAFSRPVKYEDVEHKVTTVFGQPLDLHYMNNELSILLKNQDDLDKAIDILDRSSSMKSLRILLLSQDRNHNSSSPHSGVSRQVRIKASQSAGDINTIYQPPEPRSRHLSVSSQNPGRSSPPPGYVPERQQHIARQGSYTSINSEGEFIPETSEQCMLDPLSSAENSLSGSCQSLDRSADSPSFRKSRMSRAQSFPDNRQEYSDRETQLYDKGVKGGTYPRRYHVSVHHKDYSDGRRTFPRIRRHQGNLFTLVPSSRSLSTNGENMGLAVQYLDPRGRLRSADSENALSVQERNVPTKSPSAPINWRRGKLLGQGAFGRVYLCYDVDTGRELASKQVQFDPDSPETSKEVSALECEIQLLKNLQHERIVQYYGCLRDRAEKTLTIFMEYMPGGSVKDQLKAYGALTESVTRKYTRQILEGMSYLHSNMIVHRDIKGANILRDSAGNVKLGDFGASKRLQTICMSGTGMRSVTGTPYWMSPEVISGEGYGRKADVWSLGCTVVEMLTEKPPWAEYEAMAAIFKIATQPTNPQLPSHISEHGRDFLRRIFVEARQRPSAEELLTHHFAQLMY
FID counter – displaces DNA intercalator in HCV helicase counter-screen; inhibition, % at 7.9 µM; actives 0.17% (n = 290,000); AID 1845; DNA fluorescent intercalator displacement, fluorescence; in the data active means inhibition above about 37%;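 further: 0% = vehicle and 100% = reference compound; higher means more ethidium bromide displaced from hairpin DNA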
MEKK2wt confirm – raises or lowers MEK5 binding to wildtype human MEKK2, retest; bead flow cytometry, Alexa488-MEK5 binding to MEKK2 WT; actives lie on both sides; actives 2.4% (n = 5,900); binding response (% of control), % at 10 µM; shares compounds with MEKK3 PB1 HTS; in the data active means binding response below about 16% or above about 210%; inactive means in between
MEKK2mut-MEK5 – signal of MEK5 binding to mutant human MEKK2, retest. shares compounds with MEKK3 PB1 HTS. bead flow cytometry, Alexa488-MEK5 binding to MEKK2 mutant. percent response, % at 10 µM. actives 2% (n = 5,900); in the data active means percent response mostly above about 71%, no sharp cut-off; inactive means mostly below about 38%;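 further: higher means compound restores mutant binding toward wildtype level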
MEKK3-MEK5 inh – confirmation of inhibitors of MEK5 binding to human MEKK3; shares compounds with MEKK3 PB1 HTS; actives 1.8% (n = 5,900); binding response (% of control), % at 10 µM; AID 1894; bead flow cytometry, Alexa488-MEK5 binding to MEKK3; hits give low values;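 active means binding response below 72% of control, or above a set upper limit, though filed actives all read lower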;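 further: 100% = DMSO only wells and 0% = binding blocked by excess unlabeled MEK5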
Numbers without * were called inactive; ? = inconclusive; nt = no result given; [ ] = another dose, or the depositor's remark. Hits are enriched below; roughly 2.9% of the tested compounds scored in any of these assays.

SMILES	MEKK2mut PB1 HTS	MEKK2 WT-MEK5	dFosB activator	MEKK3 PB1 HTS	FID counter	MEKK2wt confirm	MEKK2mut-MEK5	MEKK3-MEK5 inh
COc1ccccc1N1CCN(C(=O)CSc2ncnc3scc(-c4ccccc4)c23)CC1	0	104	1	148*	-30	103	5	105
CCOC(=O)c1ccc2[nH]c3c(c2c1)CN(C)CC3	24*	129	-3	105	10	124	16	100
CC(=O)c1c(N2CCN(C)CC2)[nH]c(-c2ccccc2)nc1=S	47*	23*	1	99	2	118	9	104
COc1cc(NC(=O)c2ccccc2Cl)c2ncccc2c1	26*	104	-6	105	-15	107	3	106
COc1cc2c3nnc(-c4ccc(F)cc4)c-3cn(Cc3ccc(C)cc3)c2cc1OC	50*	179*	?	116	-3	204	74*	109
Cc1ccc(C(=O)NCC(=O)NCCc2ccc(S(N)(=O)=O)cc2)s1	-31	38*[inhibitor]	0	34*[inhibitor]	2	100	5	101
O=C1c2ccccc2C(=O)c2cc(S(=O)(=O)Nc3ccccc3)ccc21	-4	93	4	86	9	nt	nt	nt
O=C(NCCC1=CCCCC1)c1cc(S(=O)(=O)N2CCOCC2)ccc1F	nt	nt	-3	nt	nt	nt	nt	nt
Nn1c(SCC(=O)NCC2CCCO2)nnc1-c1ccc(OC(F)F)cc1 (configuration not stated)	nt	nt	1	nt	nt	nt	nt	nt
COc1cccc(Nc2c3c(nc4c(-c5ccccc5)c(C)nn24)CCC3)c1	1	115	-7	132*	-18	30	-19	56*
Cc1ccc(Cc2nnc3n(-c4ccccc4)nc(C(=O)c4ccccc4)n3c2=O)cc1	-2	86	-7	65*[inhibitor]	0	96	1	98
O=C(Nc1cccnc1Cl)c1ccc(=O)oc1	7	102	-2	106	0	nt	nt	nt
COc1cc(NC(=O)C(C)Oc2ccccc2)cc(OC)c1 (configuration not stated)	-27	0.0*[inhibitor]	0	0.0*[inhibitor]	-11	104	6	107
Cn1c(=O)c2cc(S(=O)(=O)NC(Cc3ccccc3)C(=O)NCC3CCCO3)ccc2n(C)c1=O (configuration not stated)	4	123	4	138*	-10	96	-4	97
CC1CCCCN1C(=O)C(=O)c1cn(CC(=O)N2CCCCCC2)c2ccccc12 (configuration not stated)	-7	79	-10	96	-38	nt	nt	nt
CC1(C)CC(=O)C2=C(C1)N1C(=C(C#N)C2c2ccc(Cl)cc2)N=C(N)c2ccccc21 (configuration not stated)	-14	2.0*[inhibitor]	4	1.0*[inhibitor]	-9	93	-3	101
CN(C)C(=O)NCc1ccc(S(N)(=O)=O)cc1	-8	50	4	39*[inhibitor]	0	100	1	102
O=C(Cn1nnc(-c2ccccc2)n1)Nc1cccc(S(=O)(=O)N2CCOCC2)c1	nt	nt	-4	nt	nt	nt	nt	nt
O=C(CSCc1ccc(Cl)c(Cl)c1)Nc1c[nH]c(=O)[nH]c1=O	0	104	4	71*[inhibitor]	4	105	-2	103
CN(N)C(=S)NCc1ccccc1	5	116	-4	123*	-2	102	-2	97
CN1CCN(c2nc(-c3ccccc3)nc(-c3ccccc3)c2C#N)CC1	22	146*	-13	116	-1	122	10	100
Cc1ccc2cccc(Oc3nnnn3-c3ccccc3)c2n1	2	105	0	105	-12	nt	nt	nt
Cn1c(=O)[nH]c(=O)c2[nH]c(N(Cc3ccccc3)Cc3ccccc3)nc21	15	121	-20	122*	-23	98	0	101
CCn1c(SCC(=O)N=Nc2c(O)[nH]c3ccccc23)nnc1-c1ccc(C(C)(C)C)cc1	1	111	nt	132*	3	99	-3	99
O=C(CCCc1nc(-c2ccccc2Cl)no1)NCc1cccnc1	9	117	2	123*	-4	100	0	100
SMILES	MEKK2mut PB1 HTS	MEKK2 WT-MEK5	dFosB activator	MEKK3 PB1 HTS	FID counter	MEKK2wt confirm	MEKK2mut-MEK5	MEKK3-MEK5 inh
COC(=O)c1c(NC(=O)COc2ccc(Cl)cc2)sc2c1CC(C)(C)NC2(C)C	49*	186*	3	107	26	181	51	110
COc1cccc(NC(=O)CSc2nnc(NC(=O)c3ccco3)s2)c1	0	103	0	97	-6	nt	nt	nt
O=c1ccn(-c2cccc(C(F)(F)F)c2)nc1-c1ccn(-c2cccc(Cl)c2)n1	3	103	-18	102	-22	nt	nt	nt
Cc1ccc2nc(/C(C#N)=C\c3ccc(N4CCOCC4)o3)[nH]c2c1	26*	46*[inhibitor]	-19	103	-20	112	12	108
CN(C)/C=N/c1ncc(C(=O)c2ccccc2)s1	-5	93	-1	94	0	nt	nt	nt
O=C(O)/C(=C\c1ccccc1OC(F)F)Sc1nnc(-c2ccc(F)cc2)o1	-1	93	-5	88	-7	nt	nt	nt
CN(C)CCNc1ncnc2c1sc1nc(-c3ccccc3)c3c(c12)CCCC3	61*	201*	-33	102	17	209*	66	105
O=S(=O)(c1ccc(F)cc1)N1CCN(Cc2nnc(-c3ccccc3)o2)CC1	nt	nt	-9	nt	nt	nt	nt	nt
COC(=O)CCC(=O)OC1(C)C(=O)C2=CN(CCc3c[nH]c4ccccc34)C(c3ccc(OC)cc3)=CC2=C(Br)C1=O (configuration not stated)	-3	88	8	84	nt	nt	nt	nt
COc1ccc(C(=O)C[n+]2cccc3cc(C)ccc32)cc1	241*	nt	7	97	12	104	-5	99
COc1ccc(-n2nc3c(N4CCC(C(=O)NCc5cccc(C)c5)CC4)nnc(C)c3c2C)cc1	4	110	?	99	21	nt	nt	nt
COc1cc(N2CCCC2)ccc1C=O	-8	90	-1	103	8	nt	nt	nt
COc1ccc2nc(C)cc(Nc3ccc(C(=O)O)cc3)c2c1	-3	96	-5	93	-1	nt	nt	nt
Fc1cc(NCc2ccccc2)nc(NCc2ccccc2)n1	-4	100	1	97	-5	nt	nt	nt
Cc1nnc(NC(=O)CSc2nnc(CC(=O)Nc3ccccc3C)n2C)s1	-6	92	-6	97	-11	nt	nt	nt
COc1cc(/C=C/c2noc(-c3ccccc3O)n2)ccc1OC(C)=O	26	115	-4	129*	1	98	-9	96
Cc1ccc(NC(=O)CSc2nnc(-c3cccs3)o2)cc1S(=O)(=O)N1CCCCC1	0	105	-6	135*	-23	99	4	105

Screening data from PubChem BioAssay.
